In the supplement of paper PMC12632987:
Whole data set: some 4,500 sequences, median “median log2 fold change of GCK-ALFA target abundance (FLAG IP / Myc IP barcode read proportion)” near 0.078, cut for the lowest 2% near -0.6. The full list was thinned out, with the lowest values kept by preference.

B1: GBRAP_35_5544 (protein)
chain: MEEEETVEMLLNTMEDIVLALPDVSPEEQLILTKHLIKLAKLAIEEKPKNKELLKRGIEALKEAIKIVKESDLPEEEKEKLLKELEEAKEKFEKLLKKVE
B2: GBRAP_35_5545 (protein)
chain: DFDEETVEMLLNTMEDIVLALPDVSPEEKLILARHLIDLAEKAIEEKPKNVELLKRGIEVLERAIEIVKASDLPEEEREELIERLEEVKEKFEKLLKENE
B3: GBRAP_35_5547 (protein)
chain: DPETETVEMLLNTMEDIVLALPDVSPEDLETLTKHLIDLANLAIEEKPKNKELLERLIKALEEAIKIVEASDLPEEVKAELLKELEKARKEAEKLLEKVK
B4: GBRAP_128_3307 (protein)
chain: MDEELLEEARELIERLKEADEEEAAELVREIAELLEKATPEEREEIAELFEEALKELSAEKLDVVADTLRELIPKATPETANVLADLQVEALNLAEEKEE
B5: GBRAP_160_4379 (protein)
chain: SEELKELKEEVKKLKEEFKEEAKDLSTAEVRTLAIGVLSEIAALVWSNEAVSEETKDKIMKIIDDAIAKIRANADASPEEIVAIVTEAFDKIIELIEKEE
B6: GBRAP_125_3112 (protein)
chain: NMEEILEALRIILKALGFDEEEIEEAVRLAREYGIKGTMIAAALALGWEEVAELLEKLSEEEVKEALLRTAEKIKENPELTPEEVKELLKEVLKEILEKK
B7: GBRAP_11_2866 (protein)
chain: NKEKLKEIAELLEKLIEVLERLLEEGVDNEELREEALKLAKEILELVKKYSDEADVKLAEYALELLEKAEEDPANAEQYVQEALAFARVLLGNVLLRIDE
B8: GBRAP_52_6101 (protein)
chain: AAAEAEALVERLLALVRAGREAEARAEAAALAAEMDEARLRVLTEALAARARAAAPEDLDAVWRLAELLADELEAAGWPDVLVDDLLAATAAALYERELA
B9: GBRAP_128_3576 (protein)
chain: SDEEILEKAKELIKKIIESDVEEAKKYAEELAKLLKEADPETREKIVELILEALPKLSVEKLEVLADVFREQRPKADPETANLLAEIEVEALNEAVEKEE
B10: GBRAP_166_4948 (protein)
chain: SLEEVIEETREFIRELAERMKTLNDEERLDALIEIAERLEEARKAGVSEEDLLELVREALELVKEAGGSVEQFVGALDMFVDLDEEELDKVAEIAEEVKA
B11: GBRAP_137_3672 (protein)
chain: MIDAKIEIEDGLAYAELTYKGSLEEAKKAAEIAEEIAGKIPGIAISTKVDEDGTLTIDLGGTLEQIMKFLKELAKALNVTINVTIKDLDTGETTKETIKA
B12: GBRAP_160_4310 (protein)
chain: KEELEALKKEVKEIFEEAKKLIEGETKEQQKAIVKVALGEVILLAFESPAITEEAEEKIAEIADEAIATLDANPDLTTEEIKKLLEEAEKKILELIEKLK
B13: GBRAP_74_6571 (protein)
chain: MEKYTKEMKAAAAAGDVKKAIKIVEEMIEKGIKKVSAEFLNALATIAEKHLPKATPEEQERFIDAASELVDLVLESEQDEETYKALNKLITALYEAELAR
B14: GBRAP_57_6475 (protein)
chain: MERLKAVEEAAERALALIDARAPREEILAAVRELAELLSEETLRDVLLIADPEAPEDLSKEEAIARLVALAAAYLDAGDYDGLRRLVELMLGTAEMDFEE
B15: GBRAP_39_5697 (protein)
chain: EREEEAEDTFSYLEAIGAKYQVEEKISLEEARERTRELAERFIKEHPEIAEVLKELLELAEKAGDLAILALLGLLLRAEEGTPLEEIKKDAELLIEYLKS
B16: GBRAP_125_2965 (protein)
chain: SEEEALEALAIIAKALGFDEDEVEEAVELARRFGLKKTLIALFLAEGYEEVADLVEKLTEEEAREVAKKLAEEIKKNPELTPEEVVELAKKLFEEVIAKK
B17: GBRAP_80_6822 (protein)
chain: MEEELEANLKALEAVDPEIAKIVREIVEIARELGVPLETLVRLAKAILELAKVDKEKARELAEELLEELREEREEGDREGALAELVDAESEALLEVEELE
B18: GBRAP_184_5158 (protein)
chain: KVLERTIEADNLEELKKKLKEIKEEAAKTKADLIVVLNLKELTKEMLETALSTLGEIKKEGLAPSITLLIENEMNDEQIDFALKLADEAGVTLVVAIPDE
B19: GBRAP_160_4463 (protein)
chain: KEEVKEAVEELRERVEEVLEDSENMSPEQILLAVAVEVGSSLLEWEEEGKISDEQAEILAKAIDELLRLAKEEKNASPEEAKKRAREIVEKAAKEILAAA

What follows are binders tested against GABARAP, O95166 (assay: median log2 fold change of GCK-ALFA target abundance (FLAG IP / Myc IP barcode read proportion) (log2 ratio); each designed protein is fused to an ALFA-tag nanobody in HEK293 cells to bring the named protein to FLAG-tagged glucokinase (GCK); Myc marks an untargeted standard; higher = target protein stabilised (more abundant)). Conditions: target protein: 3xFLAG-MCP-GCK-ALFA reporter; HEK293 landing pad (RPLP).
Protocol: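 LABEL-seq trans screen in HEK293 landing-pad cells. Each de novo designed 100-aa effector handle, binding the indicated effector (E3 ligase, DUB or autophagy protein), is fused to a constant NbALFA target handle and induced with 2 ug/mL doxycycline. A FLAG-MCP-GCK-ALFA target and a Myc-MCP standard reporter were transfected, and after 48 h circRNA barcodes were recovered by anti-FLAG and anti-Myc IP and sequenced. The value is the median across barcodes (at least 3 per design) of log2(FLAG/Myc read-proportion ratio), with the two transfection replicates pooled. Negative values mean degradation and positive values mean stabilisation of the target.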

GABARAP, O95166, sequence (O95166 whole entry, the tested form may be a part): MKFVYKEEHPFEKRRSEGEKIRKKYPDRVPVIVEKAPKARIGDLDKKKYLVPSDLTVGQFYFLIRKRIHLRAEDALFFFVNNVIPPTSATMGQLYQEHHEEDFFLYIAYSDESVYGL

Row | Binder | median log2 fold change
1 | B1 | -0.612
2 | B2 | 0.127
3 | B3 | 0.0216
4 | B4 | 0.0926
5 | B5 | 0.234
6 | B6 | -0.66
7 | B7 | -0.0773
8 | B8 | -0.279
9 | B9 | 0.00207
10 | B10 | 0.0139
11 | B11 | 0.117
12 | B12 | -0.615
13 | B13 | -0.298
14 | B14 | 0.257
15 | B15 | 0.186
16 | B16 | -0.872
17 | B17 | -0.574
18 | B18 | -0.0197
19 | B19 | -0.697
